Compound activity from PubChem BioAssay.
This is a sample that favours compounds with a hit; in the whole collection about 9.9% have one here.
MCF10A rerep – inducers of DNA re-replication in MCF 10A breast cells; MCF 10A DNA re-replication, Hoechst nuclear intensity, 48 h; Potency, µM (titrated, usually from 46.1 µM), without a hit: at the top dose activity, positive = re-replication, hits mostly activators; 2.9% of 350,000 active; also: potency is read from the fitted curve at half-maximal effect; % of control where 0% means no effect; nearly all actives have a fitted effect of over 50% in size
SW480 rereplic – inducers of DNA re-replication in SW480 colon cancer cells; 1.8% of 340,000 active; Potency, µM (series often up to 46.1 µM), inactives show at the top dose re-replication activation, most hits filed as activators; SW480 DNA re-replication, Hoechst DNA content imaging, 48 h; AID 624297; also: potency is read from the fitted curve at half-maximal effect; % of control where 0% means no effect; nearly all actives have a fitted effect of over 55% in size
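250 cells/well; 23 nL cpd via pin tool; 48 hr, 37 C, 5% CO2; Hoechst 40 min; imager read of total nuclear intensity, ex 405/em 500-530 nm.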
KB-V1 cytotox – KB-V1 MDR subline cytotoxicity. KB-V1 MDR cells viability, CellTiter-Glo, 72 h. 3.4% of 400,000 active. AID 1347076. Potency, µM (highest dose often 46.1 µM), hits mostly cytotoxic; also: potency is read from the fitted curve at half-maximal effect; % is scaled to controls: 0 for no effect and ±100 for the full control effect; nearly all actives have a fitted effect of over 60% in size
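Compound-treated KB-V1 multidrug-resistant cells, 72 h, 37 degrees C; viability by CellTiter-Glo. Fitted qHTS curves give the values.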
KB-3-1 cytotox – KB-3-1 parental cell cytotoxicity. 1.4% of 400,000 active. AID 1347075. KB-3-1 viability, CellTiter-Glo ATP luminescence, 72 h. Potency, µM (doses to about 46.1 µM), actives largely listed as cytotoxic; also: potency is read from the fitted curve at half-maximal effect; % is scaled to controls: 0 for no effect and ±100 for the full control effect; nearly all actives have a fitted effect of over 60% in size
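KB-3-1 parental drug-naive adenocarcinoma cells in DMEM/10% FBS, incubated 72 h at 37 C with pin-transferred compounds across a concentration series. Viability by CellTiter-Glo luminescence; concentration-response curves fitted after normalization.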
IL-1B inflam inh – inflammasome signaling inhibition, IL-1 beta readout; activity change, % at 57.5 µM; 4.7% of 360,000 active; THP-1 LPS/ATP IL-1B secretion, AlphaLISA, 16 h; hits give low values; in the data active = activity change below about -50%; inconclusive = mostly about -30% to -49%; also: % is scaled to controls: 0 for no effect and ±100 for the full control effect
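THP-1 cells pretreated 1 hr with compounds (up to 57.5 uM final), then stimulated with LPS (250 ng/mL final) plus ATP (1.25 mM final); secreted IL-1B measured by AlphaLISA after 16 hr, decreased signal indicating inhibition.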
Starred values were filed as active, the others as inactive; i = inactive; ? = inconclusive; · = no result shown; ! = not confirmed by another sample; [ ] = another dose, or the depositor's remark. Unless noted, calls follow the shape of the dose curve; as a rule, active = well fitted curve in the direction sought with a large enough effect; inconclusive = small, poorly fitted or top-dose-only effect, or another doubt; inactive = no such curve, though single readings can be large; an effect the other way counts as inactive or inconclusive.

SMILES | MCF10A rerep | SW480 rereplic | KB-V1 cytotox | KB-3-1 cytotox | IL-1B inflam inh
Cc1cc(Nc2ccccc2Cl)c2ccccc2n1 | ? | -1% | ? | i | -96*
Cc1cccc(CN2C(=O)/C(=C\c3ccc(C(=O)NCCN4CCOCC4)cc3)Sc3ccccc32)c1 | ? | 23µM* | ? | i | -7
O=C(NCC1CCCO1)C(c1cccs1)N(C(=O)c1ccc(-c2ccccc2)[nH]1)C1CCCC1 (stereo not given) | 12% | 13% | ? | i | -26
COc1ccccc1N1CCN(C(=O)c2[nH]c(C(F)(F)F)nc2-c2ccccc2)CC1 | · | · | ? | 5.8µM* | 83
O=C(N/N=C/C1C(c2ccccc2)C1(Cl)Cl)c1cccc(Cl)c1 (stereo not given) | 0% | -12% | i | i | -23
C[C@@H]1[C@H](c2ccccc2)OCCS(=O)(=O)N1Cc1ccc(Cl)cc1 | · | · | 12µM* | 16µM* | ·
O=c1c2sc3ccccc3c2n(Cc2ccccc2F)c(=O)n1Cc1ccccc1 | · | · | i | i | ·
CC(C)(C)c1ccc(OCc2nc3ccccc3n2CCOc2ccccc2)cc1 | · | · | i | i | ·
Cc1ccc(-n2nnnc2CNC(=O)c2ccc([N+](=O)[O-])o2)cc1C | ? | 13µM* | i | 15µM* | -102*
Cc1ccc(-c2nnc(NC(=O)Nc3ccc4ccccc4c3)s2)cc1 | · | · | ? | i | ·
CS(=O)(=O)c1ccc(-c2csc(C(O)(c3ccccc3)C(F)(F)F)n2)cc1 (stereo not given) | · | · | i | i | 1
O=C(Nc1cccc(Cl)c1)c1ccc(F)c(S(=O)(=O)NCc2ccc3c(c2)OCO3)c1 | ? | 13% | ? | ? | -14
O=C(Nc1ccccn1)c1ccc(S(=O)(=O)N2CCCC2)cc1 | ? | 39% | i | i | -3
COc1ccc(NC(=O)CSc2nc(-c3cccs3)cc(C(F)(F)F)n2)cc1OC | · | · | ? | 9.2µM* | ·
CC(C)CNC(=O)c1coc(=O)c(Br)c1 | 21µM* | ? | ? | 6.3µM* | -29
COCCNC(=O)c1cc2c(=O)n3cccc(C)c3nc2n1C | ? | -1% | 5.8µM* | 3.3µM* | -1
COc1cccc(CN(C)Cc2cc(=O)oc3cc(O)c(Cl)cc23)c1 | 21µM* | ? | i | ? | 68
COc1ccc(C2c3c(ncn(CCN4CCOCC4)c3=N)Oc3ccc4ccccc4c32)cc1 (stereo not given) | ? | ? | 15µM*! | ? | ?
CCC1CCc2c(c3ccccc3[nH]c2=O)O1 (stereo not given) | -1% | -2% | ? | i | 36
O=C(CCl)N1N=C(c2ccco2)CC1c1ccco1 (stereo not given) | ? | 21µM* | ? | ? | -99*
O=C(/C=C/c1ccccc1)OCc1cnc(Cl)s1 | 4% | -4% | i | i | -3
O=c1cc(C=NNc2ccccc2)[nH]c(=O)[nH]1 | 2% | -3% | i | i | -6
O=C(N/N=C/c1cccnc1)c1ccccc1OCc1ccc(Br)cc1 | 2% | -2% | i | i | 1
Cn1c(-c2c(N)n(C3CCCC3)c3nc4ccccc4nc23)nc2ccccc21 | 5.2µM* | 12µM* | 21µM* | 16µM* | -6
COc1ccccc1NC(=O)CN1C(=O)C2(SCC(=O)N2c2ccc(F)c(F)c2)c2ccccc21 (stereo not given) | · | · | i | ? | ·
SMILES | MCF10A rerep | SW480 rereplic | KB-V1 cytotox | KB-3-1 cytotox | IL-1B inflam inh
O=C(CSc1nnc(-c2n[nH]c3ccccc23)n1-c1ccccc1)Nc1cccc(Cl)c1 | -49% | 4% | 7.3µM* | i | 0
COc1cc2c(cc1OC)C1(Nc3c-2c(C)nn3-c2ccccc2)C(=O)Nc2ccccc21 (stereo not given) | ? | -3%[9.22 µM] | i | i | -18
CCNc1nc(NCC)nc(SCCOC(=O)Nc2ccc(Cl)cc2Cl)n1 | 18µM* | -2% | i | i | 8
c1ccc(-c2nnc(CSc3nc4ccccc4[nH]3)o2)cc1 | 15% | 0% | 13µM* | i | -16
COc1ccc(OC)c(CCNC(=O)CN2C(=O)CCSc3ccccc32)c1 | 3% | -6% | i | i | 10
O=C1[C@H]2[C@H](C=CC[C@H]2C(=O)N2CCN(c3ccccc3)CC2)CCN1Cc1ccc(Cl)c(Cl)c1 | ? | ? | ? | i | -51*
COc1ccc(NC(=O)[C@@H]2CC=C[C@@H]3CCN(Cc4ccccc4)C(=O)[C@@H]32)cc1 | 4% | -17% | ? | i | -14
CCN1CCN(C2=C(NS(=O)(=O)c3ccc(C)cc3)C(=O)c3ccccc3C2=O)CC1 | 12% | 21µM* | ? | ? | 30
CN1CCN(c2ccc(S(=O)(=O)N3CCCCC3)cc2NC(=O)/C=C/c2ccc(Cl)c([N+](=O)[O-])c2)CC1 | ? | ? | i | i | -81*
CCOC(=O)Cn1nc(C)n(-c2c(C)cccc2C)c1=O | -3% | -4% | i | i | -62*
O=C(Nc1ccc(F)cc1)c1nc(S(=O)(=O)Cc2ccccc2)ncc1Cl | 6% | 4% | ? | 5.2µM* | -95*
Cc1cc2c(=O)n(Cc3ccco3)c(SCC(=O)NCc3ccco3)nc2s1 | -1% | -5% | i | i | -1
CN(C)c1ccc(-c2nc3ccccn3c2/N=C/c2ccc(Br)cc2)cc1 | -2% | ? | 9.2µM* | 15µM* | -9
CCC(C)Sc1nc2c(c(=O)[nH]c(=O)n2C)n1CCc1ccccc1 (stereo not given) | 11% | 3% | ? | i | -7
NNC(=O)c1ccc(CSc2n[nH]c(=O)[nH]c2=O)cc1 | 11% | -5% | i | i | -8
COc1ccc2sc(-c3ccccc3OC)c(-c3ccc(OC)nc3)c2c1 | 23µM* | -4% | i | i | -4
CCC(c1nnc(SCC(=O)Nc2ccc(NC(C)=O)cc2)n1Cc1ccccc1)N(C)C (stereo not given) | 1% | 1% | i | i | i
CCCCN(C(C)=O)c1c(CC)nc2ccc(C(=O)Nc3cccc(OCC(=O)N(C)C)c3)cn12 | · | · | i | i | -16
CC(C)c1nc2ccccc2c2nnc(SCC(=O)NCc3ccco3)n12 | ? | 14% | 4.1µM* | ? | 6
O=C(CSC1=Nc2ccccc2C2=NC(CCC(=O)NC3CCCCC3)C(=O)N12)Nc1cccc(C(F)(F)F)c1 (stereo not given) | · | · | i | i | ·
CCOc1ccc2nc(S(=O)(=O)NC(=O)C3(C)CCN3C(=O)c3cccc(F)c3)sc2c1 (stereo not given) | · | · | i | i | 14
COc1ccc(NS(=O)(=O)c2ccc3oc(SC4CCOC4=O)nc3c2)cc1 (stereo not given) | 2.9µM* | ? | i | i | -8
Cc1ccc(C(=O)NCCSCc2ccc(Cl)cc2Cl)cc1[N+](=O)[O-] | ? | 4% | i | i | -58*
CNc1ccccc1C(C)(C)c1cc(-c2cccc(Br)c2)no1 | 15µM* | 26% | i | 23µM* | -25
COc1ccc(C(=O)Nc2ccc(NC(=O)c3ccccn3)cn2)cc1 | 0% | -10% | ? | i | -1
